Test results published in PubChem BioAssay (NCATS).
Records with an inconclusive call do not appear. Activity calls are given as the source filed them. Calls come from the whole dose curve; as a rule, active = well fitted curve in the direction sought with a large enough effect; inconclusive = small, poorly fitted or top-dose-only effect, or another doubt; inactive = no such curve, though single readings can be large; an effect the other way counts as inactive or inconclusive.

Columns and labels:
HACAT = assay: qHTS assay to identify novel small-molecules to repurpose for Merkel cell carcinoma treatment (AID 1296009); conditions: MCC and control cell lines, CellTiter-Glo viability, 72 h; at 44.8 µM (top of the series) unless noted; note: nearly all actives have a fitted effect of over 60% in size
Summary of the method: (§1)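 Luminescence from CellTiter-Glo, read 10 min after addition at room temperature, reported viability following a 72 hr, 37 degree celsius treatment with NPC or MIPE compounds in titration; values normalized to plate controls.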

NIH3T3 = assay: as above; conditions: MCC and control cell lines, CellTiter-Glo viability, 72 h; at 44.8 µM (top of the series) unless noted
Summary of the method: as §1

C33A = assay: Primary qHTS to identify gynecologic anti-cancer compounds using libraries of approved drugs and bioactive compounds (AID 1345084); conditions: Gynecologic cancer cell panel viability, ATPlite luminescence, 48 h; series mostly up to 57.5 µM; note: nearly all actives have a fitted effect of over 55% in size; note: potency is the fitted concentration of half-maximal effect; for activity change, negative = cytotoxicity: % is set by controls: 0 for no effect and ±100 for the full control effect
Summary of the method: (§2)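 Cytotoxicity screen measuring ATP content by luciferase luminescence. Each compound is applied at five concentrations for 48 h at 37 C with 5% CO2.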

CAOV3 = assay: as above; conditions: Gynecologic cancer cell panel viability, ATPlite luminescence, 48 h; series mostly up to 57.5 µM
Summary of the method: as §2

CASKI = assay: as above; conditions: Gynecologic cancer cell panel viability, ATPlite luminescence, 48 h; series mostly up to 57.5 µM
Summary of the method: as §2

Es-2 = assay: as above; conditions: Gynecologic cancer cell panel viability, ATPlite luminescence, 48 h; series mostly up to 57.5 µM
Summary of the method: as §2

HeLa = assay: as above; conditions: Gynecologic cancer cell panel viability, ATPlite luminescence, 48 h; series mostly up to 57.5 µM
Summary of the method: as §2

Hek293T = assay: as above; conditions: Gynecologic cancer cell panel viability, ATPlite luminescence, 48 h, control line for the selectivity index; series mostly up to 57.5 µM
Summary of the method: as §2

JEG-3 = assay: as above; conditions: Gynecologic cancer cell panel viability, ATPlite luminescence, 48 h; series mostly up to 57.5 µM
Summary of the method: as §2

CC(=O)OC12CC(C)C(O)C1/C=C(/COC1OC(CO)C(O)C(O)C1O)CCC1C(/C=C(\C)C2=O)C1(C)C (stereo not given)
inactive: outcome (HACAT) inactive [at 17.4 µM] | outcome (NIH3T3) inactive [at 17.4 µM] | Potency (C33A) | Potency (CAOV3) | outcome (CASKI) | Potency (Es-2) | Potency (HeLa) | Potency (Hek293T) | Potency (JEG-3)

OC[C@@]1(O)CO[C@H](OC[C@H]2O[C@@H](OC(CCCCc3ccc(O)cc3)CCc3ccc(O)cc3)[C@H](O)[C@@H](O)[C@@H]2O)[C@@H]1O (stereo not given in full)
inactive: outcome (HACAT) inactive [at 17.4 µM] | outcome (NIH3T3) inactive [at 17.4 µM] | Potency (C33A) | Potency (CAOV3) | outcome (CASKI) | Potency (Es-2) | Potency (HeLa) | Potency (Hek293T) | Potency (JEG-3)

CC(C)NC(=O)c1ccc(C#Cc2ccncc2)cn1
inactive: outcome (HACAT) | outcome (NIH3T3) | Potency (C33A) | Potency (CAOV3) | outcome (CASKI) | Potency (Es-2) | Potency (HeLa) | Potency (Hek293T) | Potency (JEG-3)

C/C(=C\CCC1(C)C2CC3C(C2)C31C)C(=O)O (stereo not given)
inactive: outcome (HACAT) | outcome (NIH3T3) | Potency (C33A) | Potency (CAOV3) | outcome (CASKI) | Potency (Es-2) | Potency (HeLa) | Potency (Hek293T) | Potency (JEG-3)

N#Cc1cccc(-c2nc(-c3cccnc3)no2)c1
inactive: outcome (HACAT) inactive [at 17.4 µM] | outcome (NIH3T3) inactive [at 17.4 µM] | Potency (C33A) | Potency (CAOV3) | outcome (CASKI) | Potency (Es-2) | Potency (HeLa) | Potency (Hek293T) | Potency (JEG-3)

CC1(C)CC(NC(=O)C(=O)Nc2ccc(Cl)cc2)CC(C)(C)N1
inactive: outcome (HACAT) | outcome (NIH3T3) | Potency (C33A) | Potency (CAOV3) | outcome (CASKI) | Potency (Es-2) | Potency (HeLa) | Potency (Hek293T) | Potency (JEG-3)

CC(=O)OC[C@]12[C@@H](OC(=O)c3ccoc3)C[C@@H]3[C@@H](OC(C)=O)[C@]1(OC3(C)C)[C@@](C)(O)C[C@H](OC(=O)c1ccoc1)[C@@H]2OC(=O)c1ccoc1
inactive: outcome (HACAT) inactive [at 17.4 µM] | outcome (NIH3T3) inactive [at 17.4 µM] | Potency (C33A) | Potency (CAOV3) | outcome (CASKI) | Potency (Es-2) | Potency (HeLa) | Potency (Hek293T) | Potency (JEG-3)

CC(=O)N[C@H](Cc1c[nH]c2ccccc12)C(=O)OCc1cc(C(F)(F)F)cc(C(F)(F)F)c1
inactive: outcome (HACAT) | outcome (NIH3T3) | Potency (C33A) | Potency (CAOV3) | outcome (CASKI) | Potency (Es-2) | Potency (HeLa) | Potency (Hek293T) | Potency (JEG-3)

CC1(C)CC[C@]2(C(=O)O[C@@H]3O[C@H](CO)[C@@H](O)[C@H](O)[C@H]3O)CC[C@]3(C)C(=CCC4[C@@]5(C)CC[C@H](O[C@H]6O[C@H](CO)[C@@H](O)[C@H](O[C@@H]7O[C@H](CO)[C@@H](O)[C@H](O)[C@H]7O)[C@H]6O)C(C)(C)C5CC[C@]43C)[C@@H]2C1 (stereo not given in full)
inactive: outcome (HACAT) inactive [at 9.27 µM] | outcome (NIH3T3) inactive [at 9.27 µM] | activity change, negative = cytotoxicity (C33A) 0.319% [at 11.6 µM] | activity change, negative = cytotoxicity (CAOV3) 1.94% [at 11.6 µM] | activity change, negative = cytotoxicity (CASKI) -7.8% [at 11.6 µM] | activity change, negative = cytotoxicity (Es-2) -1.42% [at 11.6 µM] | activity change, negative = cytotoxicity (HeLa) 11.5% [at 11.6 µM] | activity change, negative = cytotoxicity (Hek293T) 5.32% [at 11.6 µM] | activity change, negative = cytotoxicity (JEG-3) -9.09% [at 11.6 µM]

Nc1ccc(-n2nc(C(F)(F)F)cc2C(F)(F)F)cc1
inactive: outcome (HACAT) | outcome (NIH3T3) | Potency (C33A) | Potency (CAOV3) | outcome (CASKI) | Potency (Es-2) | Potency (HeLa) | Potency (Hek293T) | Potency (JEG-3)

CC1(C)CC[C@]2(C(=O)O[C@@H]3O[C@H](CO)[C@@H](O)[C@H](O)[C@H]3O)CC[C@]3(C)C(=CCC4[C@@]5(C)C[C@H](O)[C@H](O[C@@H]6OC[C@@H](O)[C@H](O)[C@H]6O)[C@@](C)(CO)C5CC[C@]43C)C2C1 (stereo not given in full)
inactive: outcome (HACAT) inactive [at 9.27 µM] | outcome (NIH3T3) inactive [at 9.27 µM] | activity change, negative = cytotoxicity (C33A) 6.67% [at 11.6 µM] | activity change, negative = cytotoxicity (CAOV3) 10.5% [at 11.6 µM] | activity change, negative = cytotoxicity (CASKI) 2.82% [at 11.6 µM] | activity change, negative = cytotoxicity (Es-2) 1.33% [at 11.6 µM] | activity change, negative = cytotoxicity (HeLa) 24.4% [at 11.6 µM] | activity change, negative = cytotoxicity (Hek293T) 12.6% [at 11.6 µM] | activity change, negative = cytotoxicity (JEG-3) 17% [at 11.6 µM]

CC1=CC(=O)C(=C(C)C)CC2C(C)(O)CCC12O (stereo not given)
inactive: outcome (HACAT) | outcome (NIH3T3) | Potency (C33A) | Potency (CAOV3) | outcome (CASKI) | Potency (Es-2) | Potency (HeLa) | Potency (Hek293T) | Potency (JEG-3)

CC1OC(O[C@@H]2[C@H](O)[C@@H](OC3OC(CO)C(O)C(O)C3O)[C@H](OC(=O)[C@]34CCC(C)(C)C[C@H]3C3=CCC5[C@@]6(C)CC[C@H](O[C@@H]7O[C@H](C(=O)O)[C@@H](O)[C@H](O[C@@H]8OC[C@@H](O)[C@H](O)[C@H]8O)[C@H]7O[C@@H]7O[C@H](CO)[C@H](O)[C@H](O)[C@H]7O)[C@@](C)(C=O)C6CC[C@@]5(C)[C@]3(C)C[C@H]4O)O[C@@H]2C)C(O)C(O)C1OC1OCC(O)C(O)C1O (stereo not given in full)
inactive: outcome (HACAT) inactive [at 4.96 µM] | outcome (NIH3T3) inactive [at 4.96 µM] | activity change, negative = cytotoxicity (C33A) 2.44% [at 6.55 µM] | activity change, negative = cytotoxicity (CAOV3) 8.46% [at 6.55 µM] | activity change, negative = cytotoxicity (CASKI) 4.43% [at 6.55 µM] | activity change, negative = cytotoxicity (Es-2) -4.12% [at 6.55 µM] | activity change, negative = cytotoxicity (HeLa) 23.9% [at 6.55 µM] | activity change, negative = cytotoxicity (Hek293T) 0.666% [at 6.55 µM] | activity change, negative = cytotoxicity (JEG-3) 2.9% [at 6.55 µM]

CNC(C)C(=O)NC(C(=O)N1CCCC1C(=O)Nc1cccc2ncccc12)C(C)C (stereo not given)
inactive: outcome (HACAT) | outcome (NIH3T3) | Potency (C33A) | outcome (CASKI) | Potency (Es-2) | Potency (HeLa) | Potency (Hek293T) | Potency (JEG-3)
active: Potency (CAOV3) 10 µM

CC1(CO)CCCC2(C)C1C(OC(=O)c1ccccc1)CC1C(=O)OCC12O (stereo not given)
inactive: outcome (HACAT) | outcome (NIH3T3) | Potency (C33A) | Potency (CAOV3) | outcome (CASKI) | Potency (Es-2) | Potency (HeLa) | Potency (Hek293T) | Potency (JEG-3)
